The list is not random: actives were taken first. Their share in the collection is about 9%.
HTT ATP protect: Huntington cell model cytoprotection by ATP luminescence; PC12 HTT-Q103 induced, cytoprotection, ATP luminescence, 40 h; Potency, µM (series often up to 56.4 µM), inactives show cytoprotection (ATP increase), usual class: activators; actives 0.14% (n = 230,000); AID 1471; also: % of control where 0% means no effect; nearly all actives have a fitted effect of over 45% in size
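ATP quantification (ATPlite) reports survival of PC12 cells in which tebufenozide, 100 nM final, switches on Htt exon 1 with 103 glutamines linked to GFP; compounds are titrated.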
HTT aggregate: mutant huntingtin aggregation inhibition; PC12 HttQ103-GFP aggregates, Acumen cytometry, 40 h; Potency, µM (top dose mostly 46.1 µM), for inactives: top-dose activity change, negative = inhibition, actives largely listed as inhibitors; actives 1.1% (n = 220,000); AID 1688; also: % is scaled to controls: 0 for no effect and ±100 for the full control effect; nearly all actives have a fitted effect of over 60% in size
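Quantitative HTS on tebufenozide-induced (100 nM) PC12 cells stably expressing polyQ103 Huntingtin exon 1–GFP. Reduction of bright GFP aggregates, detected by laser scanning cytometry after lysis, identified actives across the titration.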
HPGD block: blocks human HPGD enzyme activity; Potency, µM, for inactives: top-dose activity change, negative = inhibition, most hits filed as inhibitors; purified HPGD, NADH fluorescence kinetic, PGE2 substrate; actives 4.3% (n = 150,000); active = well fitted inhibition curve with a large enough effect, not every such curve was filed as active; inconclusive = small, poorly fitted or top-dose-only effect, or another doubt; inactive = no such curve, though single readings can be large or run the other way; also: % is scaled to controls: 0 for no effect and ±100 for the full control effect
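NADH formation kinetics: reaction with 30 uM PGE2 and 1 mM NAD+ (final), 20 nM enzyme, Tris-HCl pH 8 with Tween 20, after 15 min compound preincubation at room temperature. Fluorescence change, last versus first of five reads.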
Lamin A splicing: LMNA splicing modulation; HeLa LMNA splicing GFP/RFP minigene ratio, 48 h; Potency, µM (titrated, usually from 46.1 µM), without a hit: at the highest dose ratio change, negative = inhibition, most hits filed as inhibitors; actives 0.01% (n = 200,000); AID 1487; active = well fitted inhibition curve with a large enough effect in the signal ratio, with a control signal flat, not every such curve was filed as active; inconclusive = small, poorly fitted or top-dose-only effect, or effect the other way, or a change in a side signal; the % refers to the signal ratio; also: % is scaled to controls: 0 for no effect and ±100 for the full control effect
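S3 HeLa cells stably expressing lamin A-EGFP splicing minigene plus DsRed2, 600 cells/well, 48 h compound exposure at 37C. Laser-scanning cytometry; analysed as GFP (500-530 nm)/RFP (575-640 nm) total intensity ratio; 0.5% DMSO vehicle.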
KinaseGlo FLuc: Kinase-Glo luciferase inhibition (counter-screen) | Kinase-Glo luciferase, ATP luminescence, 8 min | Potency, µM (highest dose often 38.3 µM), without a hit: at the highest dose activity change, negative = inhibition, most hits filed as inhibitors | actives 0.28% (n = 200,000); also: % is scaled to controls: 0 for no effect and ±100 for the full control effect; nearly all actives have a fitted effect of over 60% in size
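Kinase-Glo luciferase light output from ATP and luciferin was measured with 10 uM ATP, within the enzyme's linear range. Buffer: 50 mM imidazole pH 7.2, 50 mM KCl, 7 mM MgCl2, 0.01% Tween 20, 0.05% BSA; luminescence read after 8 min at ambient temperature.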
ALDH1A1 block: inhibitors of human aldehyde dehydrogenase 1A1 | Potency, µM (series often up to 75.3 µM), for the others: top-dose activity, negative = inhibition, actives largely listed as inhibitors | P00352 | AID 1030 | actives 7.3% (n = 220,000) | Purified ALDH1A1, NADH fluorescence, propionaldehyde substrate; active = well fitted inhibition curve with a large enough effect, not every such curve was filed as active; inconclusive = small, poorly fitted or top-dose-only effect, or another doubt; inactive = no such curve, though single readings can be large or run the other way;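 also: plate controls were no enzyme wells and a reference inhibitor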
Target sequence (P00352 whole entry, looked up): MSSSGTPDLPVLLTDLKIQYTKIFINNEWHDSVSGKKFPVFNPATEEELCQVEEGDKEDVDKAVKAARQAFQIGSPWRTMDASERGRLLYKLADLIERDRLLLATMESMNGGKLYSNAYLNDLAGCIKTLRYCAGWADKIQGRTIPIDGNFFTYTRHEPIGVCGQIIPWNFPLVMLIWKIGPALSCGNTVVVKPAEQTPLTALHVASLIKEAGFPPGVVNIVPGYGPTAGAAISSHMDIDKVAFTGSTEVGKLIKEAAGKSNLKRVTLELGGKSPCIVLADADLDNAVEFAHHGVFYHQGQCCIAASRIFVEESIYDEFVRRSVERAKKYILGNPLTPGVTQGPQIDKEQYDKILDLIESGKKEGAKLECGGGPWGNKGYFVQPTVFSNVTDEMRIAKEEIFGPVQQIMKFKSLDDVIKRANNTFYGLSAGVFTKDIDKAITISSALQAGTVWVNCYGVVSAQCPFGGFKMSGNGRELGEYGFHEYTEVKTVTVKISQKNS
* hit, by the source's call; ? = inconclusive; / = no result shown; [ ] = dose if it differs, or a comment. Unless noted, calls follow the shape of the dose curve; as a rule, active = well fitted curve in the direction sought with a large enough effect; inconclusive = small, poorly fitted or top-dose-only effect, or another doubt; inactive = no such curve, though single readings can be large; an effect the other way counts as inactive or inconclusive. Potency is read from the fitted curve at half-maximal effect.

SMILES | HTT ATP protect | HTT aggregate | HPGD block | Lamin A splicing | KinaseGlo FLuc | ALDH1A1 block
CCCCNC(=O)CSc1nc(CCC)nc2ccccc12 | ? | 10% | / | / | 1% | -2%
CCOCCCNC(=O)C(c1ccccc1)N(Cc1ccc2c(c1)OCO2)C(=O)c1ccccc1O (centres undefined) | -21% | -1% | / | / | / | 10µM*
COc1ccc(NC(=O)CSc2nncn2C)cc1OC | 20%[1.9 µM] | -10% | -8% | -8% | -3% | 10%
COn1c(-c2ccccc2)nc2c1CCc1nonc1-2 | -4% | 14% | -23% | 5% | -2% | 7.9µM*
CN1CCN(C(=O)c2cccc(COc3cc(Cl)ccc3Cl)c2)CC1 | -1%[0.074 µM] | -3% | -7% | 9% | 3% | 10µM*
CCCOc1cccc(C(=O)O)c1 | -5% | 8% | -4% | 7% | 4% | 5%
Cc1ccc(C(=O)Nc2ccc3c(c2)nc2n3CCSC2)cc1 | -135%[0.074 µM] | 21% | -12% | -6% | -8% | ?
Cc1cc(C)c(C#N)c(SCC(=O)NC2CC2)n1 | 23% | 6% | -29% | 5% | -4% | ?
CCN(CC)S(=O)(=O)c1ccc2c(c1)c(=O)c(C(=O)NCCCN(C)c1ccccc1)cn2C | -20% | 0% | -4% | -2% | 0% | 4%
COc1ncnc2sc(-c3ccccc3)cc12 | -16% | -9%[9.22 µM] | ? | 6% | 10µM* | ?
Cc1ccc(/C=C(/NC(=O)c2ccccc2)C(=O)NCCc2c[nH]c3ccccc23)o1 | -28% | 5% | -23% | 7% | -1% | 28µM*
COc1ccc(-c2ccc(CCC(=O)O)n2CC(=O)Nc2cccc(OC)c2)cc1 | -29% | -8% | / | 6%[46 µM] | 0% | ?
O=C(Cn1cncn1)N/N=C/c1cccnc1 | 13%[10 µM] | 1%[9.22 µM] | / | / | / | /
O=C(CCN1CCOCC1)c1ccc(Cl)cc1 | 3%[10 µM] | 8%[9.22 µM] | / | / | -5% | 0.089µM*
O=C(c1ccc(NS(=O)(=O)c2cccs2)cc1)N1CCCCC1 | -16%[10 µM] | 0% | 11µM* | ? | -2% | ?
CCCN(CCC)c1ncnc2nc[nH]c12 | 5% | 7.9µM* | -4% | 6% | -2% | 6%
CCCCn1c(=O)nc2n(-c3ccc(OC)cc3)c3ccccc3cc-2c1=O | -30% | 4% | / | / | 3% | 8.9µM*
COc1ccc(CCNC(=O)COC(=O)Cn2cnc3ccccc32)cc1OC | -19% | -6% | / | -8%[46 µM] | 5% | ?
O=C(O/N=C1\CCS(=O)(=O)c2sccc21)c1ccccc1 | -27% | 6% | -16% | 10% | -28% | 13µM*
Cc1ccc(S(=O)(=O)/N=S(\C)CC2CC2(Cl)Cl)cc1 (centres undefined) | -7% | 6% | -12% | 3% | -4% | 10µM*
Cc1ccc(OCC(O)Cn2nc(C)cc2C)cc1 (centres undefined) | -1%[10 µM] | 1%[9.22 µM] | / | 15%[46 µM] | -1% | 0%
Cc1ccc(O)c(C2=NOC(O)(C(F)(F)C(F)F)C2)c1 (centres undefined) | -12% | 2% | 5µM* | ? | 0% | 9%
COc1ccc(Cn2c(CO)cnc2SCc2ccccc2)cc1 | / | / | / | -2%[46 µM] | / | /
O=C(CCCc1nc2ccccc2s1)NCc1ccc(F)cc1 | 18%[10 µM] | ? | 25µM* | 3% | -1% | ?
CN(C)S(=O)(=O)c1ccc(C(=O)N2CCOCC2)cc1 | -30% | -8%[9.22 µM] | -8% | 16% | 1% | 7%
SMILES | HTT ATP protect | HTT aggregate | HPGD block | Lamin A splicing | KinaseGlo FLuc | ALDH1A1 block
O=C(CSc1ccc(-c2ccco2)nn1)NC1CCCC1 | -35% | -13% | / | / | -2% | 35µM*
CCOC(=O)c1sc(NC(=O)c2sccc2C)cc1C | -80% | 3% | ? | -18% | 11µM* | ?
CC1CCCN(C(=O)Nc2ccc(Br)cc2Cl)C1 (centres undefined) | 29% | 17%[9.22 µM] | / | / | 1% | 3%
O=C(Nc1sc2c(c1C(=O)O)CCC2)c1ccccc1 | -33% | 12% | 18µM* | ? | -16% | 6%
O=c1c2ccccc2sn1-c1nccs1 | -8%[10 µM] | 15% | / | ? | -12% | 13µM*
O=C(COC(=O)CCCNC(=O)c1ccc(Cl)cc1)NCc1ccccc1Cl | 4% | 24% | ? | 15% | 4% | 4.5µM*
Cc1oc(CC(C)C)cc1C(=O)NCCCC(=O)O | 5.6µM* | ? | / | 0%[46 µM] | -3% | -4%
Cc1occc1C(=O)N/N=C/c1ccc2c(c1)OCO2 | -17%[10 µM] | -14%[9.22 µM] | / | / | / | /
CC(NC(=O)/C(C#N)=C/c1cn[nH]c1-c1ccccc1)c1ccccc1 (centres undefined) | -43% | ? | 14µM* | -5% | 2% | 7.9µM*
